# Where “and” joins values, the source holds several entries; their conditions need not be identical. Identical values can stand only once. About 79,000 compounds went through this panel and 15% of them were active in at least one assay; those are over-represented in the sample as a whole. A number with no mark means an inactive call. Calls of active or inactive are those of the source. No stated cut-off is given here; in the data, active means growth inhibition above about 70%; inactive means the rest.
# Experiments:
# [1] = NCI Yeast Anticancer Drug Screen. Data for the wt1 strain (AID 149);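 further: 0% = growth of vehicle-treated wt1 cultures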; conditions: S. cerevisiae wt1 strain (SPY 50644) growth inhibition, hits give high values
# Procedure, shortened: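 wt1 yeast, compound-treated; % growth inhibition vs vehicle control.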
# [2] = NCI Yeast Anticancer Drug Screen. Data for the rad50 strain (AID 155);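 further: 0% = growth of vehicle-only cultures of the same strain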; conditions: S. cerevisiae rad50 strain growth inhibition, hits give high values
# Procedure, shortened: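 Genetically altered yeast (DNA repair pathway); compound treatment; growth inhibition vs vehicle ctrl.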
# [3] = NCI Yeast Anticancer Drug Screen. Data for the mec2-1 strain (AID 157); conditions: S. cerevisiae mec2-1 strain, hits give high values
# Procedure, shortened: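 Vehicle-treated cultures served as reference for growth inhibition of compound-exposed mec2-1 yeast.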
# [4] = NCI Yeast Anticancer Drug Screen. Data for the rad14 strain (AID 159);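 further: 0% = growth of vehicle-treated control cultures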; conditions: S. cerevisiae rad14 strain growth inhibition, hits give high values
# Procedure, shortened: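 Test compounds were applied to a repair-deficient yeast strain. Its growth was then compared with that of cultures given vehicle alone, and inhibition was expressed relative to those controls.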
# [5] = NCI Yeast Anticancer Drug Screen. Data for the sgs1 mgt1 strain (AID 161);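 further: 0% = growth of cultures given vehicle only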; conditions: S. cerevisiae sgs1 mgt1 strain, hits give high values
# Procedure, shortened: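 Read-out: growth inhibition vs vehicle controls. Cells: mutant yeast strain deficient in DNA damage repair.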
# [6] = NCI Yeast Anticancer Drug Screen. Data for the CLN2oe strain (AID 163);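 further: 0% = growth of vehicle-only control cultures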; conditions: S. cerevisiae CLN2oe strain, hits give high values
# Procedure, shortened: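 Inhibition relative to vehicle-treated yeast is reported. Cells: strain with genetic alteration in cell-cycle control, grown with compound.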
# [7] = NCI Yeast Anticancer Drug Screen. Data for the cln2 rad14 strain (AID 165);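 further: 0% = growth equal to vehicle treated cultures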; conditions: S. cerevisiae cln2 rad14 strain, hits give high values
# Procedure, shortened: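 Each compound was tested on cln2 rad14 yeast. Inhibition of growth was calculated against vehicle-exposed controls.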
# [8] = NCI Yeast Anticancer Drug Screen. Data for the bub3 strain (AID 167); conditions: S. cerevisiae bub3 mutant strain, hits give high values
# Procedure, shortened: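 Yeast carrying a defined mutation is treated with each compound, and growth is compared with that of vehicle-exposed cells to give inhibition.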
# [9] = NCI Yeast Anticancer Drug Screen. Data for the wt2 strain (AID 169);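 further: 0% = growth of vehicle-treated yeast cultures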; conditions: S. cerevisiae wt2 strain growth inhibition, hits give high values
# Procedure, shortened: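 Inhibition of yeast growth was determined after compound treatment, normalised to controls receiving only vehicle.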
# [10] = NCI Yeast Anticancer Drug Screen. Data for the mlh1 strain (AID 171);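 further: 0% = growth of vehicle-treated control cultures of the same strain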; conditions: S. cerevisiae mlh1 strain growth inhibition, hits give high values
# Procedure, shortened: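 Vehicle-normalised growth inhibition of a repair- or checkpoint-altered yeast strain following compound treatment.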
# [11] = NCI Yeast Anticancer Drug Screen. Data for the sgs1 strain (AID 173);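 further: 0% = growth of vehicle-only control cultures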; conditions: S. cerevisiae sgs1 mutant, hits give high values
# Procedure, shortened: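 Screen format: yeast with repair or checkpoint alterations, compound exposure, growth read relative to vehicle.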
# [12] = NCI Yeast Anticancer Drug Screen. Data for the mlh1 rad18 strain (AID 175); conditions: S. cerevisiae mlh1 rad18 strain growth inhibition, hits give high values
# Procedure, shortened: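 Vehicle-treated cultures served as the reference for growth inhibition in a yeast strain carrying DNA damage repair alterations exposed to each compound.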
# [13] = NCI Yeast Anticancer Drug Screen. Data for the rad18 strain (AID 177); conditions: S. cerevisiae rad18 mutant growth inhibition, hits give high values
# Procedure, shortened: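 Test articles were incubated with altered yeast defective in DNA damage repair. Results are given as inhibition of growth versus vehicle.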
# [14] = at 5.0 µM (retest, dose inferred, filed as 0.5)
# [15] = at 50.0 µM (retest, dose inferred, filed as 5.0)
smiles,measurement,setting,value
CNCC(O)c1ccc(O)c(O)c1.[Pt].c1ccc([PH+](c2ccccc2)c2ccccc2)cc1.c1ccc([PH+](c2ccccc2)c2ccccc2)cc1,growth inhibition,[1]; at 1.2 µM,-1%
same,growth inhibition,[1]; at 3.7 µM,-2%
same,growth inhibition,[1]; at 11.0 µM,-2%
same,growth inhibition,[1]; at 33.0 µM,8%
same,growth inhibition,[1]; at 100.0 µM,53%
same,growth inhibition,[2]; at 1.2 µM,-1%
same,growth inhibition,[2]; at 3.7 µM,-3%
same,growth inhibition,[2]; [14],-8%
same,growth inhibition,[2]; at 11.0 µM,-1%
same,growth inhibition,[2]; at 33.0 µM,96% (active)
same,growth inhibition,[2]; [15],99% (active)
same,growth inhibition,[2]; at 50.0 µM,99% (active)
same,growth inhibition,[2]; at 100.0 µM,96% (active)
same,growth inhibition,[3]; at 1.2 µM,3%
same,growth inhibition,[3]; at 3.7 µM,6%
same,growth inhibition,[3]; [14],-8%
same,growth inhibition,[3]; at 11.0 µM,4%
same,growth inhibition,[3]; at 33.0 µM,65%
same,growth inhibition,[3]; [15],99% (active)
same,growth inhibition,[3]; at 50.0 µM,98.8% (active)
same,growth inhibition,[3]; at 100.0 µM,97% (active)
same,growth inhibition,[4]; at 1.2 µM,-1%
same,growth inhibition,[4]; at 3.7 µM,-3%
same,growth inhibition,[4]; at 11.0 µM,4%
same,growth inhibition,[4]; at 33.0 µM,98% (active)
same,growth inhibition,[4]; at 100.0 µM,96% (active)
same,growth inhibition,[5]; [14],-2%
same,growth inhibition,[5]; [15],-7%
same,growth inhibition,[5]; at 50.0 µM,99.1% (active)
same,growth inhibition,[6]; at 1.2 µM,0%
same,growth inhibition,[6]; at 3.7 µM,-8%
same,growth inhibition,[6]; at 11.0 µM,3%
same,growth inhibition,[6]; at 33.0 µM,93% (active)
same,growth inhibition,[6]; at 100.0 µM,96% (active)
same,growth inhibition,[7]; [14],17%
same,growth inhibition,[7]; [15],99% (active)
same,growth inhibition,[7]; at 50.0 µM,98.8% (active)
same,growth inhibition,[8]; at 1.2 µM,0%
same,growth inhibition,[8]; at 3.7 µM,1%
same,growth inhibition,[8]; [14],-18%
same,growth inhibition,[8]; at 11.0 µM,-3%
same,growth inhibition,[8]; at 33.0 µM,75% (active)
same,growth inhibition,[8]; [15],99% (active)
same,growth inhibition,[8]; at 50.0 µM,98.8% (active)
same,growth inhibition,[8]; at 100.0 µM,96% (active)
same,growth inhibition,[9]; at 1.2 µM,-2%
same,growth inhibition,[9]; at 3.7 µM,-2%
same,growth inhibition,[9]; at 11.0 µM,8%
same,growth inhibition,[9]; at 33.0 µM,98% (active)
same,growth inhibition,[9]; at 100.0 µM,98% (active)
same,growth inhibition,[10]; at 1.2 µM,-3%
same,growth inhibition,[10]; at 3.7 µM,-1%
same,growth inhibition,[10]; at 11.0 µM,8%
same,growth inhibition,[10]; at 33.0 µM,91% (active)
same,growth inhibition,[10]; at 100.0 µM,97% (active)
same,growth inhibition,[11]; at 1.2 µM,2%
same,growth inhibition,[11]; at 3.7 µM,4%
same,growth inhibition,[11]; at 11.0 µM,15%
same,growth inhibition,[11]; at 33.0 µM,86% (active)
same,growth inhibition,[11]; at 100.0 µM,97% (active)
same,growth inhibition,[12]; [14],13%
same,growth inhibition,[12]; [15],99% (active)
same,growth inhibition,[12]; at 50.0 µM,99% (active)
same,growth inhibition,[13]; at 1.2 µM,0%
same,growth inhibition,[13]; at 3.7 µM,2%
same,growth inhibition,[13]; at 11.0 µM,19%
same,growth inhibition,[13]; at 33.0 µM,80% (active)
same,growth inhibition,[13]; at 100.0 µM,96% (active)
CCC[CH2][Sn]([CH2]CCC)([CH2]CCC)[O]C(=O)C[N+](C)(C)c1cc[c]([Hg][c]2ccc(N(C)C)cc2)cc1,growth inhibition,[2]; [14],99% (active)
same,growth inhibition,[2]; [15],99% (active)
same,growth inhibition,[2]; at 50.0 µM,98.6% (active) and 97.8% (active)
same,growth inhibition,[3]; [14],100% (active)
same,growth inhibition,[3]; [15],100% (active) and 99% (active)
same,growth inhibition,[3]; at 50.0 µM,99.5% (active)
same,growth inhibition,[5]; [14],100% (active)
same,growth inhibition,[5]; [15],98% (active) and 99% (active)
same,growth inhibition,[5]; at 50.0 µM,99.1% (active) and 99.2% (active)
same,growth inhibition,[7]; [14],99% (active)
same,growth inhibition,[7]; [15],99% (active)
same,growth inhibition,[7]; at 50.0 µM,98.4% (active) and 98.9% (active)
same,growth inhibition,[8]; [14],99% (active)
same,growth inhibition,[8]; [15],99% (active)
same,growth inhibition,[8]; at 50.0 µM,98.8% (active) and 99.1% (active)
same,growth inhibition,[12]; [14],99% (active)
same,growth inhibition,[12]; [15],99% (active)
same,growth inhibition,[12]; at 50.0 µM,99% (active) and 99.2% (active)
